Assay outcomes (PubChem)
Mdm2 MdmX PPI: inhibitors of human Mdm2-MdmX association, primary screen, cell-based, luminescence, split luciferase, SaOS-2, uHTS; Protein Mdm4 (Homo sapiens) + E3 ubiquitin-protein ligase Mdm2 (Homo sapiens), …; SaOS-2 split-luciferase Mdm2/MdmX complementation; inhibition, % at 8 µM; 3% of 330,000 active; AID 485346, 2010;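 active = inhibition of at least 50% at 8 µM in the primary screen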
Target sequence (O15151 whole entry, looked up): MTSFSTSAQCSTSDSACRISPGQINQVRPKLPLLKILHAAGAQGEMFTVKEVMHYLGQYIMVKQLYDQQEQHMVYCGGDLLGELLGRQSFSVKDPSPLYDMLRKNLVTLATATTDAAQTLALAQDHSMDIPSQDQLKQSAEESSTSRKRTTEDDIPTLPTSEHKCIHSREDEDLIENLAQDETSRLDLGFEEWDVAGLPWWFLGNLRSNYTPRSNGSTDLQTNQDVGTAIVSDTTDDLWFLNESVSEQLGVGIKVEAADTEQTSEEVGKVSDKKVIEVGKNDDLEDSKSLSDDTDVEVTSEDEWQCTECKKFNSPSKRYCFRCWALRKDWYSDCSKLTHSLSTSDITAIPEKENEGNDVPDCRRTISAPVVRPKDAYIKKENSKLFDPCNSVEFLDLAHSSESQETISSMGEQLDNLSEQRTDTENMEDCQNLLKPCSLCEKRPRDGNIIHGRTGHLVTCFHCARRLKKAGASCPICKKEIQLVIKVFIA
Target sequence (Q00987 whole entry, looked up): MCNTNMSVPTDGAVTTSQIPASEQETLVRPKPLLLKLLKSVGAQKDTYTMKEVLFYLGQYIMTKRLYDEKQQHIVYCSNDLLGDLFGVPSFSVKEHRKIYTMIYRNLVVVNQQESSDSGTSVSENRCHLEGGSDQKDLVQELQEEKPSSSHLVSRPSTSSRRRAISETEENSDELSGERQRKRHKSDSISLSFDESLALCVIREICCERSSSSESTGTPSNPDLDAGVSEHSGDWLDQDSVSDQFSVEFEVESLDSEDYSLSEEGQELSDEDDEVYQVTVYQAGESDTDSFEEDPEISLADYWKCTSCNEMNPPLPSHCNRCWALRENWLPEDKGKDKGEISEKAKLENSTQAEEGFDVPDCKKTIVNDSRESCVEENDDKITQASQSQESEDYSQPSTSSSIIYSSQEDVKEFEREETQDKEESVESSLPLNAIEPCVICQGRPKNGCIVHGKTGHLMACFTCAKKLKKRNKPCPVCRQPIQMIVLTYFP
CF NFkB block: inhibitors of PAF-induced NF-kB signaling, primary screen, cell-based, GFP fluorescence, uHTS; KKLEB NF-kB-GFP reporter, GFP fluorescence overnight; inhibition, % at 5 µM; 0.86% of 360,000 active;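 active = at least 50% inhibition at 5 µM, scaled per plate between neutral and stimulator controls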;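 note: PAF is a Pseudomonas aeruginosa culture filtrate used as stimulus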
KKLEB tox: cytotoxicity in KKLEB CF airway cells, primary screen, cytotoxicity control for CF NF-kB inhibitor project, cell-based, uHTS, fluorescence assay plates; KKLEB CF airway cells viability, ATPlite luminescence, overnight; active compounds read low; cells stimulated with P. aeruginosa culture filtrate; activity change (cytotoxicity), % at 5 µM; 0.36% of 360,000 active;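 active = corrected activity change at or below -50% at 5 µM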
HSP90 inh: HSP90 inhibitors, primary screen, cell lysate, luminescence; Heat shock protein HSP 90 (rabbit reticulocyte lysate; luciferase refolding); Rabbit reticulocyte lysate, luciferase refolding luminescence, 3 h; inhibition, % at 5.6 µM; 0.91% of 290,000 active; AID 1789, 2009;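 active = inhibition above the screen-wide mean plus 3 SD, computed separately per campaign, cut at about 16% in these data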;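 note: inhibitors lower the luminescence because luciferase stays unfolded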
LGR2 inh: inhibitors of bursicon-induced LGR2 CRE-luciferase signal, primary screen, cell-based, HEK293, CRE-luciferase reporter, bursicon stimulation; Drosophila bursicon receptor LGR2 (rickets); bursicon-stimulated, 4 h; inhibition, % at 9.99 µM; 0.35% of 380,000 active; AID 720647, 2013;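 active = drop in luminescence signal, shown as inhibition above about 50% in the replicate tests, limit read from the data, passing the limit was not always enough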;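 note: agonist challenge used bursicon conditioned medium at about half maximal strength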
Peg3 promoter: Peg3 promoter-driven luciferase inhibitors, primary screen, cell-based, HeLa, luciferase luminescence; HeLa PEG-Prom luciferase reporter, overnight; inhibition, % at 20 µM; AID 588405, 2011; 1.7% of 360,000 active;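 active = inhibition of at least 50% at 20 µM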
HSP90 inh confirm: HSP90 inhibitors, confirmation, cell lysate, luminescence | inhibition, % at 5.9 µM | 64% of 2,300 active | shares compounds with HSP90 inh | rabbit reticulocyte lysate, luciferase refolding luminescence, 3 h; in the data active = inhibition above about 18%
FLuc counter: firefly luciferase inhibitors, HSP90 counter-screen, confirmation, artefact control for HSP90 inhibitor project, biochemical, luminescence, triplicate. AID 1847, 2009. shares compounds with HSP90 inh. inhibition, % at 5.9 µM. purified native firefly luciferase. 48% of 2,300 active;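 active = inhibition above the mean inhibition of all tested sample wells plus 3 SD, cut at about 10% in these data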
Large screens that a line does not name were inactive (follow-up assays come after a bar, where shown). Compounds with a hit are over-represented: about 3.6% of the library has one in this group of screens.

COc1cccc(C(=O)Nc2nnc(C(C)C)s2)c1	HSP90 inh 21.9 (no result: LGR2 inh) | HSP90 inh confirm 34.3 | FLuc counter 21.7
Cc1ccc(NCc2nc3ccccc3n2C)c(C)c1	HSP90 inh 28.5 | HSP90 inh confirm 45.1 | FLuc counter 39.3
C[C@@H]1CN([C@@H](C)CO)C(=O)c2cc(NC(=O)NC3CCCCC3)ccc2O[C@@H]1CN(C)C(=O)Nc1ccc2c(c1)OCO2	none (no result: Mdm2 MdmX PPI, CF NFkB block, KKLEB tox, HSP90 inh, Peg3 promoter)
COc1ccc(/C=N/n2c(-c3ccco3)nc3ccccc3c2=O)cc1	HSP90 inh 19.0 | HSP90 inh confirm inactive | FLuc counter inactive
O=C1/C(=C/c2ccc3c(c2)OCO3)SC(=S)N1CCC(=O)N(CCO)c1ccccc1	none (no result: Mdm2 MdmX PPI, HSP90 inh)
O=C(O)c1cccc(OCc2ccccc2Cl)c1	HSP90 inh 27.6 (no result: LGR2 inh) | HSP90 inh confirm 52.7 | FLuc counter 27.2
CC1CCCN(C(=O)CSc2nnc(-c3c[nH]c4ccccc34)o2)C1 (configuration not stated)	HSP90 inh 38 | HSP90 inh confirm inactive | FLuc counter inactive
Cc1cccc(NC(=O)c2ccc3c(Cl)c4c(nc3c2)CCCC4)n1	HSP90 inh 17 | HSP90 inh confirm 58 | FLuc counter 47
CCc1ccc(OCc2nc(-c3ccccn3)no2)c(Br)c1	none (no result: LGR2 inh)
CCOc1ccc(-c2[nH]ncc2-c2ccc(OC)c(OC)c2)c(O)c1	none (no result: LGR2 inh)
N=c1c2c(ncn1CCCO)Oc1cc(O)ccc1C2c1ccccc1 (configuration not stated)	none
O=C1N/C(=N\S(=O)(=O)c2ccccc2)S/C1=C\c1cc([N+](=O)[O-])ccc1O	HSP90 inh 54 | HSP90 inh confirm inactive | FLuc counter inactive
CCc1cc2ccc(C)cc2nc1SCC(=O)Nc1cc(C)on1	none
Nc1ccc(O)c(-c2nc3ccccc3s2)c1	none (no result: LGR2 inh)
Nc1cccc(-c2nc3ccc(N)cc3s2)c1	HSP90 inh 20 (no result: LGR2 inh) | HSP90 inh confirm 66 | FLuc counter 53
O=C(O)c1ccc(NS(=O)(=O)c2ccc3c(c2)C(=O)c2ccccc2C3=O)cc1	HSP90 inh 28 | HSP90 inh confirm inactive | FLuc counter inactive
Cc1cccc(COC[C@H](Cc2ccccc2)N2CCN(C(=O)c3ccc(C(F)(F)F)cc3)CCC2=O)c1	none (no result: Mdm2 MdmX PPI, CF NFkB block, KKLEB tox, HSP90 inh, Peg3 promoter)
COc1ccc(C(=O)Nc2ccccc2C(=O)N/N=C/c2cccc3ccccc23)cc1	KKLEB tox -88.2, HSP90 inh 35.0 (no result: LGR2 inh) | HSP90 inh confirm 79.7 | FLuc counter 50.8
Clc1ccc(CSc2nc3ccncc3[nH]2)cc1	KKLEB tox -58.7, HSP90 inh 26.8 | HSP90 inh confirm 64.0 | FLuc counter 44.9
COc1ccc(NS(=O)(=O)c2ccc3c(c2)oc(=O)n3C)c(OC)c1	none
C[C@@H]1CN([C@@H](C)CO)C(=O)Cc2cc(NC(=O)C3CC3)ccc2O[C@H]1CN(C)Cc1ccc(Cl)c(Cl)c1	none (no result: Mdm2 MdmX PPI, CF NFkB block, KKLEB tox, HSP90 inh, Peg3 promoter)
O=C(Nc1ccccc1)c1ccc(Nc2c([N+](=O)[O-])cc([N+](=O)[O-])c3ccccc23)cc1	none
CC1c2cc3c(cc2CCN1CC(=O)Nc1ccccc1)OCCCO3 (configuration not stated)	none
Nc1c(N(CCC2=CCCCC2)C(=O)CCCOc2ccccc2)c(=O)[nH]c(=O)n1Cc1ccccc1	none (no result: HSP90 inh)
Cc1ccccc1Cn1nnc(-c2cccc(C(=O)O)c2)n1	HSP90 inh 37.5 | HSP90 inh confirm 53.7 | FLuc counter 66.1
O=C(NCCn1cc(SCC(=O)N2CCOCC2)c2ccccc21)c1ccccc1	none
